Values joined by “and” are separate entries in the source; they are usually repeats but may differ in a detail not shown here. Equal values may be shown once. About 2,000 (36%) of roughly 5,500 compounds were called active. Not shown: some 18% with an inconclusive outcome. Rule as the data show it: active = normalized growth mostly below about 0.91 (no sharp cut-off); inconclusive = no clear call, values can overlap the other calls; inactive = mostly above about 0.92. Some of the results follow.
Test: chemical genetic growth profiling, strain panel (AID 1159580);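 also: tested at 20 µM; growth read once vehicle control cultures reached saturation at 30 °C; 1 = growth at the plate median or of vehicle wells; lower values mean less growth of the strain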
Details: S. cerevisiae deletion strains, growth OD

Measured: normalized growth

CN(C)c1ccc(C(=C2C=CC(=[N+](C)C)C=C2)c2ccc(N(C)C)cc2)cc1
active: locus YAL013W, strain DEP1, stronger effect = lower value 0.362 | locus YAL021C, strain ccr4, stronger effect = lower value 0.479 | locus YAL026C, strain drs2, stronger effect = lower value 0.563 | locus YAL030W, strain snc1, stronger effect = lower value 0.453 | locus YBL061C, strain skt5, stronger effect = lower value 0.535 | locus YBR009C, strain hhf1, stronger effect = lower value 0.486 | locus YBR021W, strain FUR4, stronger effect = lower value 0.603 | locus YBR023C, strain chs3, stronger effect = lower value 0.506 | locus YBR171W, strain sec66, stronger effect = lower value 0.717 | locus YBR229C, strain ROT2, stronger effect = lower value 0.353 | locus YBR231C, strain swc5, stronger effect = lower value 0.551 | locus YBR279W, strain paf1, stronger effect = lower value 0.463 | locus YCL011C, strain gbp2, stronger effect = lower value 0.524 | locus YCL016C, strain dcc1, stronger effect = lower value 0.473 | locus YCL029C, strain bik1, stronger effect = lower value 0.507 | locus YCL069W, strain vba3, stronger effect = lower value 0.57 | locus YCR088W, strain abp1, stronger effect = lower value 0.563 | locus YDL005C, strain med2, stronger effect = lower value 0.67 | locus YDL035C, strain GPR1, stronger effect = lower value 0.317 | locus YDL040C, strain nat1, stronger effect = lower value 0.48 | locus YDL074C, strain BRE1, stronger effect = lower value 0.492 | locus YDL101C, strain DUN1, stronger effect = lower value 0.397 | locus YDL185W, strain tfp1, stronger effect = lower value 0.433 | locus YDL192W, strain arf1, stronger effect = lower value 0.462 | locus YDR001C, strain nth1, stronger effect = lower value 0.562 | locus YDR069C, strain doa4, stronger effect = lower value 0.61 | locus YDR101C, strain arx1, stronger effect = lower value 0.486 | locus YDR137W, strain rgp1, stronger effect = lower value 0.77 | locus YDR159W, strain sac3, stronger effect = lower value 0.75 | locus YDR162C, strain NBP2, stronger effect = lower value 0.316 | locus YDR297W, strain sur2, stronger effect = lower value 0.537 | locus YDR318W, strain mcm21, stronger effect = lower value 0.487 | locus YDR334W, strain swr1, stronger effect = lower value 0.578 | locus YDR335W, strain msn5, stronger effect = lower value 0.577 | locus YDR388W, stronger effect = lower value 0.435 | locus YDR392W, strain spt3, stronger effect = lower value 0.658 | locus YDR502C, strain sam2, stronger effect = lower value 0.534 | locus YEL003W, strain gim4, stronger effect = lower value 0.547 | locus YEL037C, strain rad23, stronger effect = lower value 0.565 | locus YEL061C, strain CIN8 (second series), stronger effect = lower value 0.569 | locus YEL061C, strain CIN8, stronger effect = lower value 0.347 | locus YER015W, strain faa2, stronger effect = lower value 0.574 | locus YER016W, strain bim1, stronger effect = lower value 0.494 | locus YER110C, stronger effect = lower value 0.586 | locus YER111C, strain swi4, stronger effect = lower value 0.744 | locus YER155C, strain BEM2 (second series), stronger effect = lower value 0.826 | locus YER155C, strain BEM2, stronger effect = lower value 0.411 | locus YER167W, strain BCK2, stronger effect = lower value 0.334 | locus YFR010W, strain ubp6, stronger effect = lower value 0.614 | locus YGL078C, strain dbp3, stronger effect = lower value 0.493 | locus YGL086W, strain mad1, stronger effect = lower value 0.406 | locus YGL167C, strain pmr1, stronger effect = lower value 0.59 | locus YGL173C, strain kem1, stronger effect = lower value 0.637 | locus YGL227W, strain vid30, stronger effect = lower value 0.561 | locus YGL240W, strain doc1, stronger effect = lower value 0.618 | locus YGL248W, strain PDE1, stronger effect = lower value 0.345 | locus YGL253W, strain hxk2, stronger effect = lower value 0.465 | locus YGR078C, strain PAC10, stronger effect = lower value 0.321 | locus YGR135W, strain pre9, stronger effect = lower value 0.509 | locus YGR229C, strain SMI1, stronger effect = lower value 0.363 | locus YGR252W, strain gcn5, stronger effect = lower value 1.33 [resistant] | locus YHR013C, strain ard1, stronger effect = lower value 0.747 | locus YHR027C, strain rpn1, stronger effect = lower value 0.525 | locus YHR079C, strain IRE1 (second series), stronger effect = lower value 0.476 | locus YHR079C, strain IRE1, stronger effect = lower value 1.26 [resistant] | locus YHR094C, strain hxt1, stronger effect = lower value 0.455 | locus YHR129C, strain ARP1, stronger effect = lower value 0.366 | locus YHR142W, strain chs7, stronger effect = lower value 0.638 | locus YHR200W, strain rpn10, stronger effect = lower value 0.459 | locus YIL066C, strain RNR3, stronger effect = lower value 0.346 | locus YIL073C, strain SPO22, stronger effect = lower value 0.67 | locus YIL125W, strain kgd1, stronger effect = lower value 0.505 | locus YIR030C, strain dcg1, stronger effect = lower value 0.493 | locus YJL092W, strain hpr5, stronger effect = lower value 0.548 | locus YJL095W, strain BCK1 (second series), stronger effect = lower value 0.525 | locus YJL115W, strain asf1, stronger effect = lower value 0.651 | locus YJL129C, strain trk1, stronger effect = lower value 0.795 | locus YJL134W, strain LCB3, stronger effect = lower value 0.349 | locus YJL154C, strain vps35, stronger effect = lower value 0.551 | locus YJL164C, strain tpk1, stronger effect = lower value 0.548 | locus YJL166W, strain qcr8, stronger effect = lower value 0.478 | locus YJL168C, strain set2, stronger effect = lower value 0.448 | locus YJL187C, strain SWE1 (second series), stronger effect = lower value 0.333 | locus YJL187C, strain SWE1, stronger effect = lower value 0.521 | locus YJR043C, strain POL32, stronger effect = lower value 0.373 | locus YJR066W, strain TOR1, stronger effect = lower value 0.0572 | locus YKL009W, strain mrt4, stronger effect = lower value 0.538 | locus YKL068W, stronger effect = lower value 0.431 | locus YKL085W, strain MDH1 (second series), stronger effect = lower value 0.429 | locus YKL085W, strain MDH1, stronger effect = lower value 0.429 | locus YKL160W, strain elf1, stronger effect = lower value 0.44 | locus YKR001C, strain vps1, stronger effect = lower value 0.514 | locus YKR026C, strain gcn3, stronger effect = lower value 0.573 | locus YKR091W, strain srl3, stronger effect = lower value 0.536 | locus YLL001W, strain dnm1, stronger effect = lower value 0.605 | locus YLL026W, stronger effect = lower value 0.536 | locus YLL041C, strain sdh2, stronger effect = lower value 0.468 | locus YLR027C, strain aat2, stronger effect = lower value 0.449 | locus YLR058C, strain SHM2, stronger effect = lower value 0.364 | locus YLR102C, strain apc9, stronger effect = lower value 0.449 | locus YLR113W, strain HOG1, stronger effect = lower value 1.5 [resistant] | locus YLR221C, strain rsa3, stronger effect = lower value 0.457 | locus YLR258W, strain gsy2, stronger effect = lower value 0.527 | locus YLR262C, strain YPT6 (second series), stronger effect = lower value 0.65 | locus YLR268W, strain sec22, stronger effect = lower value 0.553 | locus YLR320W, strain mms22, stronger effect = lower value 0.558 | locus YLR330W, strain CHS5, stronger effect = lower value 0.355 | locus YLR342W, strain FKS1 (second series), stronger effect = lower value 0.388 | locus YLR342W, strain FKS1, stronger effect = lower value 0.499 | locus YLR370C, strain arc18, stronger effect = lower value 0.564 | locus YLR371W, strain rom2, stronger effect = lower value 0.489 | locus YLR384C, strain iki3, stronger effect = lower value 0.486 | locus YLR418C, strain cdc73, stronger effect = lower value 0.769 | locus YML016C, strain PPZ1, stronger effect = lower value 0.345 | locus YML032C, strain rad52, stronger effect = lower value 0.583 | locus YML120C, strain ndi1, stronger effect = lower value 0.554 | locus YML124C, strain tub3, stronger effect = lower value 0.48 | locus YMR058W, strain fet3, stronger effect = lower value 0.59 | locus YMR078C, strain ctf18, stronger effect = lower value 0.546 | locus YMR125W, strain sto1, stronger effect = lower value 0.617 | locus YMR129W, stronger effect = lower value 0.505 | locus YMR205C, strain PFK2, stronger effect = lower value 0.688 | locus YMR223W, strain ubp8, stronger effect = lower value 0.524 | locus YMR231W, strain pep5, stronger effect = lower value 0.558 | locus YMR307W, strain GAS1, stronger effect = lower value 0.562 | locus YNL067W, strain RPL9B, stronger effect = lower value 0.315 | locus YNL071W, strain lat1, stronger effect = lower value 0.573 | locus YNL183C, strain NPR1, stronger effect = lower value -0.00369 | locus YNL209W, strain ssb2, stronger effect = lower value 0.435 | locus YNL233W, strain BNI4, stronger effect = lower value 0.338 | locus YNL248C, strain rpa49, stronger effect = lower value 0.6 | locus YNL250W, strain rad50, stronger effect = lower value 0.597 | locus YNL271C, strain bni1, stronger effect = lower value 0.458 | locus YNL298W, strain CLA4, stronger effect = lower value 0.511 | locus YNL307C, strain MCK1, stronger effect = lower value 0.521 | locus YNL322C, strain KRE1 (second series), stronger effect = lower value 0.626 | locus YNL322C, strain KRE1, stronger effect = lower value 0.318 | locus YNR049C, strain mso1, stronger effect = lower value 0.547 | locus YNR052C, strain pop2, stronger effect = lower value 0.497 | locus YOL147C, strain pex11, stronger effect = lower value 0.501 | locus YOR001W, strain rrp6, stronger effect = lower value 0.55 | locus YOR061W, strain CKA2, stronger effect = lower value 0.335 | locus YOR069W, strain VPS5, stronger effect = lower value 0.33 | locus YOR070C, strain gyp1, stronger effect = lower value 0.466 | locus YOR080W, strain dia2, stronger effect = lower value 0.569 | locus YOR083W, strain WHI5, stronger effect = lower value 0.547 | locus YOR106W, strain vam3, stronger effect = lower value 0.505 | locus YOR136W, strain idh2, stronger effect = lower value 0.549 | locus YOR144C, strain elg1, stronger effect = lower value 0.483 | locus YOR184W, strain ser1, stronger effect = lower value 0.604 | locus YOR231W, strain MKK1, stronger effect = lower value 1.28 [resistant] | locus YOR265W, strain rbl2, stronger effect = lower value 0.469 | locus YOR270C, strain vph1, stronger effect = lower value 0.762 | locus YOR290C, strain snf2, stronger effect = lower value 0.636 | locus YOR316C, strain cot1, stronger effect = lower value 0.454 | locus YPL051W, strain arl3, stronger effect = lower value 0.488 | locus YPL055C, strain LGE1, stronger effect = lower value 0.408 | locus YPL078C, strain atp4, stronger effect = lower value 0.643 | locus YPL106C, strain sse1, stronger effect = lower value 0.77 | locus YPL240C, strain hsp82, stronger effect = lower value 0.466 | locus YPL241C, strain CIN2, stronger effect = lower value 0.316 | locus YPL256C, strain CLN2, stronger effect = lower value 1.48 [resistant] | locus YPR119W, strain clb2, stronger effect = lower value 0.472 | locus YPR141C, strain kar3, stronger effect = lower value 0.559 | locus YPR163C, strain tif3, stronger effect = lower value 0.517 | locus YPR167C, strain met16, stronger effect = lower value 0.49 | strain wtn01, stronger effect = lower value 0.535
0.364 (active) and 1.08 (inactive): locus YHR030C, strain SLT2, stronger effect = lower value
inactive: locus YDR195W, strain ref2 1.06 | locus YLR039C, strain RIC1, stronger effect = lower value 0.713 | locus YLR262C, strain YPT6, stronger effect = lower value 0.753 | locus YLR357W, strain rsc2, stronger effect = lower value 1.04 | locus YOL012C, strain htz1 1.5
0.406 (active) and 1.08 (inactive): locus YJL095W, strain BCK1, stronger effect = lower value

From PubChem BioAssay AID1159580 (chemical genetic matrix, 2015)
